Screen size: about 5,500 compounds; about 2,000 (36%) were called active. Inconclusive results (about 18%) are left out. This is one part of the list. A number with no mark means an inactive call. Cut-off read from the data, not from the text of the source: active = normalized growth mostly below about 0.91 (no sharp cut-off); inconclusive = no clear call, values can overlap the other calls; inactive = mostly above about 0.92.
Experiment: chemical genetic growth profiling, strain panel (AID 1159580);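 note: tested at 20 µM; growth read once vehicle control cultures reached saturation at 30 °C; 1 = growth at the plate median or of vehicle wells; lower values mean less growth of the strain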
Settings: S. cerevisiae deletion strains, growth OD
[1] = locus YDL101C, strain DUN1, hits give low values
[2] = locus YHR030C, strain SLT2, hits give low values

SMILES: O=C(N/N=C\c1cccs1)c1ccccc1CO
- normalized growth (locus YAL013W, strain DEP1, hits give low values): 0.998
- normalized growth (locus YBR229C, strain ROT2, hits give low values): 1.01
- normalized growth [1]: 0.997
- normalized growth (locus YDL134C, strain PPH21, hits give low values): 1
- normalized growth (locus YDR150W, strain NUM1, hits give low values): 1
- normalized growth (locus YEL061C, strain CIN8, hits give low values): 0.994
- normalized growth (locus YGR078C, strain PAC10, hits give low values): 0.994
- normalized growth (locus YGR229C, strain SMI1, hits give low values): 1
- normalized growth [2]: 1
- normalized growth (locus YHR087W, strain rtc3, hits give low values): 1
- normalized growth (locus YJL187C, strain SWE1, hits give low values): 0.989
- normalized growth (locus YJR043C, strain POL32, hits give low values): 0.999
- normalized growth (locus YJR075W, strain HOC1, hits give low values): 0.995
- normalized growth (locus YLR039C, strain RIC1, hits give low values): 0.999
- normalized growth (locus YLR058C, strain SHM2 (second series), hits give low values): 1.01
- normalized growth (locus YLR085C, strain ARP6, hits give low values): 0.996
- normalized growth (locus YLR262C, strain YPT6, hits give low values): 1.04
- normalized growth (locus YML094W, strain GIM5, hits give low values): 0.986
- normalized growth (locus YMR219W, strain ESC1, hits give low values): 1
- normalized growth (locus YMR263W, strain SAP30, hits give low values): 0.997
- normalized growth (locus YMR307W, strain GAS1, hits give low values): 1
- normalized growth (locus YNL128W, strain TEP1, hits give low values): 1.01
- normalized growth (locus YNL153C, strain GIM3, hits give low values): 0.99
- normalized growth (locus YNL298W, strain CLA4 (second series), hits give low values): 1
- normalized growth (locus YNL322C, strain KRE1, hits give low values): 0.996
- normalized growth (locus YNR030W, strain Alg12, hits give low values): 1.01
- normalized growth (locus YOL006C, strain TOP1, hits give low values): 0.994
- normalized growth (locus YPL055C, strain LGE1, hits give low values): 1.01
- normalized growth (locus YPL241C, strain CIN2, hits give low values): 0.992
- normalized growth (locus YPR135W, strain CTF4, hits give low values): 1.04

SMILES: O=[N+]([O-])c1ccccc1CS(=O)(=O)c1nc2ccccc2s1
- normalized growth (locus YAR019C, strain CDC15, hits give low values): 0.862 (active)
- normalized growth (locus YBL105C, strain PKC1, hits give low values): 0.895 (active)
- normalized growth (locus YBR135W, strain CKS1, hits give low values): 0.89 (active)
- normalized growth (locus YBR136W, strain MEC1, hits give low values): 0.883 (active)
- normalized growth (locus YBR160W, strain CDC28, hits give low values): 0.886 (active)
- normalized growth (locus YDL017W, strain CDC7, hits give low values): 0.894 (active)
- normalized growth (locus YDL028C, strain MPS1, hits give low values): 0.892 (active)
- normalized growth [1]: 0.889 (active)
- normalized growth (locus YDL108W, strain KIN28, hits give low values): 0.889 (active)
- normalized growth (locus YDL132W, strain cdc53, hits give low values): 0.828 (active)
- normalized growth (locus YDL214C, strain PRR2, hits give low values): 0.884
- normalized growth (locus YDR052C, strain DBF4, hits give low values): 0.87 (active)
- normalized growth (locus YDR054C, strain cdc34, hits give low values): 0.855 (active)
- normalized growth (locus YDR226W, strain ADK1, hits give low values): 0.878 (active)
- normalized growth (locus YDR477W, strain SNF1, hits give low values): 0.728
- normalized growth (locus YER123W, strain YCK3, hits give low values): 0.821
- normalized growth (locus YER133W, strain GLC7, hits give low values): 0.773
- normalized growth (locus YFL009W, strain cdc4, hits give low values): 0.855 (active)
- normalized growth (locus YFL029C, strain CAK1, hits give low values): 0.849 (active)
- normalized growth (locus YFR003C, strain YPI1, hits give low values): 0.904
- normalized growth (locus YFR019W, strain FAB1, hits give low values): 0.933
- normalized growth (locus YFR028C, strain CDC14, hits give low values): 0.863 (active)
- normalized growth (locus YGR040W, strain KSS1, hits give low values): 0.791
- normalized growth (locus YGR052W, strain FMP48, hits give low values): 0.835
- normalized growth (locus YGR092W, strain DBF2, hits give low values): 0.537
- normalized growth [2]: 0.671 (active)
- normalized growth (locus YHR079C, strain IRE1, hits give low values): 0.946
- normalized growth (locus YHR082C, strain KSP1, hits give low values): 0.949
- normalized growth (locus YHR205W, strain SCH9, hits give low values): 0.933
- normalized growth (locus YIL147C, strain SLN1, hits give low values): 0.894
- normalized growth (locus YJL095W, strain BCK1, hits give low values): 0.616
- normalized growth (locus YJL128C, strain PBS2, hits give low values): 0.953
- normalized growth (locus YJL157C, strain FAR1, hits give low values): 0.867
- normalized growth (locus YJR016C, strain ILV3, hits give low values): 0.871 (active)
- normalized growth (locus YJR066W, strain TOR1 (second series), hits give low values): 0.832
- normalized growth (locus YJR066W, strain TOR1, hits give low values): 0.753
- normalized growth (locus YKL048C, strain ELM1, hits give low values): 0.755 (active)
- normalized growth (locus YKL067W, strain YNK1, hits give low values): 0.921
- normalized growth (locus YKL101W, strain HSL1, hits give low values): 0.902
- normalized growth (locus YKL193C, strain SDS22, hits give low values): 0.864 (active)
- normalized growth (locus YKL203C, strain TOR2, hits give low values): 0.711 (active)
- normalized growth (locus YLR113W, strain HOG1, hits give low values): 0.887
- normalized growth (locus YLR133W, strain CKI1, hits give low values): 0.916
- normalized growth (locus YLR403W, strain SFP1, hits give low values): 0.503 (active)
- normalized growth (locus YML070W, strain DAK1, hits give low values): 0.881
- normalized growth (locus YMR001C, strain CDC5, hits give low values): 0.891
- normalized growth (locus YMR205C, strain PFK2 (second series), hits give low values): 0.91
- normalized growth (locus YMR277W, strain FCP1, hits give low values): 0.852 (active)
- normalized growth (locus YNL006W, strain LST8, hits give low values): 0.894 (active)
- normalized growth (locus YNL020C, strain ARK1, hits give low values): 0.918
- normalized growth (locus YNL161W, strain CBK1, hits give low values): 0.885 (active)
- normalized growth (locus YNL183C, strain NPR1, hits give low values): 0.871
- normalized growth (locus YNL207W, strain RIO2, hits give low values): 0.852 (active)
- normalized growth (locus YNL222W, strain SSU72, hits give low values): 0.886 (active)
- normalized growth (locus YNL307C, strain MCK1 (second series), hits give low values): 0.655
- normalized growth (locus YOL078W, strain AVO1, hits give low values): 0.834 (active)
- normalized growth (locus YOL136C, strain PFK27, hits give low values): 0.843
- normalized growth (locus YOR061W, strain CKA2, hits give low values): 0.908
- normalized growth (locus YOR119C, strain RIO1, hits give low values): 0.734
- normalized growth (locus YOR231W, strain MKK1, hits give low values): 0.91
- normalized growth (locus YOR329C, strain SCD5, hits give low values): 0.896 (active)
- normalized growth (locus YPL031C, strain PHO85, hits give low values): 0.704
- normalized growth (locus YPL153C, strain RAD53, hits give low values): 0.764
- normalized growth (locus YPL204W, strain HRR25, hits give low values): 0.678
- normalized growth (locus YPL209C, strain IPL1, hits give low values): 0.882 (active)
- normalized growth (locus YPL256C, strain CLN2, hits give low values): 1.08
- normalized growth (locus YPR025C, strain CCL1, hits give low values): 0.892 (active)
- normalized growth (locus YPR106W, strain ISR1, hits give low values): 0.966
- normalized growth (locus YPR111W, strain DBF20, hits give low values): 0.952
- normalized growth (strain NNK1, hits give low values): 0.93
- normalized growth (strain TSCII, hits give low values): 0.848 (active)
